Sampled rows, rich in hits. Any-hit rate of the full collection: about 1.5%.
Mtb MbtI inh: inhibitors of Mycobacterium tuberculosis siderophore enzyme MbtI; P9WFX0; purified MbtI enzyme, fluorescence intensity read-out; inhibition, % (no concentration beside the values); actives 0.89% (n = 100,000); AID 493033; in the data active = inhibition mostly above about 56%, no sharp cut-off; inactive = mostly below about 77%
Mtb MenB inh: inhibitors of Mycobacterium tuberculosis MenB enzyme. P9WNP5. inhibition, % (concentration not given with the values). actives 0.43% (n = 100,000). AID 540299. MenB enzyme assay, absorbance read-out; in the data active = inhibition above about 21%, passing the limit was not always enough
Target sequence (P9WNP5 whole entry, looked up): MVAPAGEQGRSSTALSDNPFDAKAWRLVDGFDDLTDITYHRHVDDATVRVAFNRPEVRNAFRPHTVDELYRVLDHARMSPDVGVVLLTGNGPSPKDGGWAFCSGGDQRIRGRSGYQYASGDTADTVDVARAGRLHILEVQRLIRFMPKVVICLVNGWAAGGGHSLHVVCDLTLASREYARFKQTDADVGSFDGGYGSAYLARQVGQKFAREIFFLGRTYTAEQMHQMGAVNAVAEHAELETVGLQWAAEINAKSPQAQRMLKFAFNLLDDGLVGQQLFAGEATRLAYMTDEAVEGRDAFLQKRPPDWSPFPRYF
Polio RdRp inh: poliovirus RNA polymerase inhibition | P03300 | poliovirus polymerase elongation, fluorescence polarization; stronger effect = lower value | % elongation, % (compound at 16.7 µg/mL) | actives 0.66% (n = 150,000) | AID 588519; in the data active = % elongation below about 90%
Active calls of the source: *; x = no result shown; ! = not active in a repeat.

SMILES | Mtb MbtI inh | Mtb MenB inh | Polio RdRp inh
Fc1ccc(-c2nc3n(n2)Cc2ccccc2-3)cc1 | -10.2 | -7.3 | 100.0
CC1(C)Oc2ccc(C(=O)Nc3ccccc3)cc2N(CC(=O)N2CCCC2)C1=O | -1.5 | -54.9 | 105.0
COc1ccc(OCCSc2nc(C)cc(=O)[nH]2)cc1 | 12.2 | 51.0* | 102.0
O=C(CCC(=O)c1ccc(F)cc1)c1ccc(F)cc1 | -12.9 | 3.1 | 105.0
CSc1nnc(SC2CC(=O)N(c3cc(Cl)cc(Cl)c3)C2=O)s1 (stereo unspecified) | 5.9 | -26.1 | 108.0
Cc1cccc(C)c1NC(=S)NC12CC3CC(CC(C3)C1)C2 | x | -23.4 | 101.0
Cc1c2c(c(C#N)c3nc4ccccc4n13)CCCC2 | 3.6 | 8.7 | 92.0
Cc1ccc(S(=O)(=O)N(C)c2nc3ccccc3nc2N2CCN(Cc3ccccc3)CC2)cc1 | -4.6 | -1.1 | 105.0
N#CSCC(=O)N1c2ccccc2CCc2ccccc21 | 20.8 | 32.6* | 100.0
CCc1nnc(SCC(=O)N(CC)c2ccccc2)c2cc3oc(C)cc3n12 | x | x | 111.0
CCSc1nc2c(c(=O)[nH]c(=O)n2C)n1CC | 97.7* | -1.4 | 98.0
CCCN1C(=O)/C(=C/c2ccc(C)o2)NC1=S | 63.2* | -73.7 | 101.0
COc1ccc(C=C2C(=O)NC(=S)NC2=O)cc1 | 96.9* | -36.3 | 104.0
Oc1ccccc1C=Nc1ccc2ncccc2c1 | -33.1 | 6.0 | 98.0
CC(C)Cn1cc(NC(=O)Nc2cccc(C(F)(F)F)c2)c2ccccc2c1=O | x | x | 70.0*
O=C(O)CCNC(=O)Nc1cccc2ccccc12 | 109.0 | -6.3 | 99.0
O=C1CCCN1CO | -3.0 | x | 103.0
CCOc1ccc(NC(=O)Cn2c(=O)n(CC(=O)NCCc3ccccc3)c(=O)c3sccc32)cc1 | x | x | 81.0*
O=C1CSc2nnc(C3COc4ccccc4O3)n2N1 (stereo unspecified) | 85.0* | -54.8 | 95.0
Clc1ccccc1-c1nnc(C(c2ccccc2)N2CCC3(CC2)OCCO3)o1 (stereo unspecified) | -12.1 | 6.4 | 100.0
O=C1C=CC(=O)N1c1ccc(N2CCOCC2)cc1 | 93.3* | -42.3 | 101.0
CCOC(=O)c1ccc(NC(=O)NC(C)c2ccc3c(c2)OCO3)cc1 (stereo unspecified) | 14.7 | -8.1 | 104.0
O=C(COC(=O)c1ccc(Cl)cc1)NC1CC1 | 11.1 | -7.6 | 95.0
CNC(=O)COC(=O)c1nc(Cl)c(Cl)c(Cl)c1Cl | -6.3 | 0.9 | 93.0
COc1cn(-c2ccccc2)nc1C(=O)OC(C)C(N)=O (stereo unspecified) | 102.4 | -4.4 | 101.0
SMILES | Mtb MbtI inh | Mtb MenB inh | Polio RdRp inh
Cc1ccc(S(=O)(=O)c2[nH]c(=S)sc2N2CCOCC2)cc1 | 93.0* | -37.3 | x
O=C1OC(c2cccs2)=N/C1=C\c1cccc(F)c1 | 95.1 | x | 88.0*
COc1ccc(COC(=O)N/N=C/c2ccco2)cc1 | 12.6 | -54.4 | 104.0
N#Cc1ccc(-c2cccc(Cl)c2Cl)o1 | 20.6 | -35.8 | 103.0
COC(=O)COc1ccc2cccc(-n3cnnn3)c2c1 | 89.6 | 38.8* | 101.0
CCN(CC)C(=O)c1cc(-c2ccc(C)cc2)on1 | x | 5.0 | 100.0
CCCCC(=O)C1CCC(c2ccc(Cl)cc2)CC1 (stereo unspecified) | x | -28.4 | 107.0
COCc1nnc(NC(=O)Cc2ccccc2)s1 | x | -4.8 | 100.0
CC(C)COc1ccc(C(=S)N2CCCCC2)cc1 | 54.1* | -12.5 | 103.0
O=C(O)c1ccc2nc(-c3cc4cc(F)ccc4oc3=O)[nH]c2c1 | x | x | 111.0
CN(Cc1nc2ccccc2c(=O)[nH]1)Cc1nc2scc(-c3cccs3)c2c(=O)[nH]1 | -18.1 | -57.8 | 101.0
O=c1c2c(-c3cccs3)csc2[nH]c(=S)n1-c1ccccc1 | 99.3*! | -42.7 | 83.0*!
COc1cccc(NC(=O)Cn2c(=O)n(CC(=O)NCCc3ccccc3)c(=O)c3sccc32)c1 | x | x | 105.0
CCN(c1ccccc1)S(=O)(=O)c1ccc2[nH]cc(C(=O)NCc3ccccc3)c(=O)c2c1 | -3.2 | -37.0 | 103.0
CC(C)Cc1nnc(NS(C)(=O)=O)s1 | 94.6* | -30.7 | 102.0
O=C(c1c(Cl)nc2sccn12)N1CCOCC1 | -5.8 | x | 106.0
Cc1ccc(/C=C/C2=Cc3c(sc(N)c3C#N)C(C)(C)C2)o1 | 88.7* | -42.5 | 104.0
CCN1C(=O)CC(OC(C)=O)C1=O (stereo unspecified) | 66.0* | -17.4 | 103.0
COC(=O)c1c(-c2cccs2)csc1NC(=O)c1ccc(Br)cc1 | x | x | 66.0*
NC(=O)c1oc2ccccc2c1NC(=O)CSc1ccc(F)cc1 | 18.7 | -37.7 | 106.0
COc1ccc(CN(C)C(=O)COc2ccccc2)cc1 | -8.4 | -28.2 | 102.0
O=C(Oc1nsnc1N1CCOCC1)N1CCCCC1 | 6.8 | 8.2 | 101.0
O=C1Cc2ccccc2C(=O)N1c1cccc(Cl)c1 | -0.4 | -34.9 | 78.0*
O=C1NN(c2ccccc2)C(=O)/C1=C/c1ccc(Br)cc1 | x | 79.4* | 98.0
Cc1ccc(Cl)cc1N1CCN(C(=O)c2cnn(-c3ccc(Cl)cc3)c2C2CCNCC2)CC1 | x | x | 106.0
NC(=O)COc1ncnc2scc(-c3ccccc3)c12 | 10.9 | -32.5 | 102.0

From PubChem
